BoNT F protease: BoNT F light chain protease inhibition; Multiplex microsphere protease cleavage assay, flow cytometry; inhibition, % at 10 µM; 360,000 compounds, 0.22% hits; AID 588497; in the data active = inhibition above about 35%, passing the limit was not always enough; inconclusive = no clear call, values can overlap the other calls
DUSP3 inh: inhibitors of human VHR1 phosphatase (DUSP3). P51452. recombinant VHR phosphatase, pNPP absorbance. inhibition, % at 13.3 µM. 290,000 compounds, 0.52% hits; in the data active = inhibition above about 50%
Target sequence (P51452 whole entry, looked up): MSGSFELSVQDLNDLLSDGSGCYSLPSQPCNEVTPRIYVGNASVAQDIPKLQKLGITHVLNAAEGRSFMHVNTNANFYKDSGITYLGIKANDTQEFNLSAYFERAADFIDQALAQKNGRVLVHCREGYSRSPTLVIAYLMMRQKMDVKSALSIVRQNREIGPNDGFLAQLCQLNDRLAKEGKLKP
MazEF act: activators of E. coli MazEF toxin-antitoxin RNase; FAM/BHQ RNA-DNA oligo cleavage fluorescence, 5 h; P0AE70; 350,000 compounds, 0.32% hits; activation, % at 20 µM; in the data active = activation above about 50%
Target sequence (P0AE70 whole entry, looked up): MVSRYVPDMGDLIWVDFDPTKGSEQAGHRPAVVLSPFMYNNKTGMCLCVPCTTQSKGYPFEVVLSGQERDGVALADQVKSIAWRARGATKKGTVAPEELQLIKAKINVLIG
Anthrax LF prot: blocks Bacillus anthracis lethal factor protease | multiplex microsphere protease cleavage assay, LF | inhibition, % at 10 µM | 360,000 compounds, 0.12% hits | AID 588501
Autofluor counter: flagged as autofluorescent in microsphere protease counterscreen; compound autofluorescence counterscreen, microsphere flow cytometry; active compounds read high; fluorescence intensity (no concentration beside the values); 360,000 compounds, 3.1% hits; in the data active = fluorescence intensity above about 16000; inconclusive = no clear call, values can overlap the other calls
BoNT A protease: BoNT A light chain protease inhibition; multiplex microsphere protease substrate cleavage, flow cytometry; inhibition, % at 10 µM; 360,000 compounds, 0.17% hits
Large screens that a line does not name were inactive. The list is not random: actives were taken first. Their share in the collection is about 4%. Cut-off read from the data, not from the text of the source, unless noted: active = inhibition above about 30%; inconclusive = no clear call, values can overlap the other calls; inactive = below that.

O=C(O)c1ccccc1N=Nc1c(O)[nH]c2ccc([N+](=O)[O-])cc12	BoNT F protease inconclusive
COc1ccc(C(=O)Nn2c(SCC(=O)NC3CCCCC3)nc3ccccc3c2=O)cc1	Autofluor counter 20612
COC(=O)Cn1cc(C=C2C(=O)N(C)C(=O)N(C)C2=O)c2ccccc21	MazEF act 195 (no result: BoNT F protease, Anthrax LF prot, Autofluor counter, BoNT A protease)
COC(F)(C(=O)Nc1ccc2c(c1)C(=O)NC2=O)C(F)(F)F (stereo not given)	Autofluor counter 22859
CCC(C)N(C(=O)CSc1nc(C)c(C)c(C)c1C#N)C1CCS(=O)(=O)C1 (stereo not given)	none (no result: DUSP3 inh)
O=C(NCC1CCCO1)C(C(=O)c1ccc(F)cc1)n1ccccc1=O (stereo not given)	Autofluor counter 21506
O=C(CCSc1ccc(Cl)cc1)NN=C1CCCCCC1	none
CC1CCCCC1NC(=O)c1cc(S(=O)(=O)N2CCOCC2)ccc1Cl (stereo not given)	none (no result: DUSP3 inh)
C[C@H]1CN([C@@H](C)CO)C(=O)c2cc(C#Cc3cccnc3)cnc2O[C@H]1CN(C)Cc1ccc(F)cc1	none (no result: DUSP3 inh)
CC(=O)N(C)c1ccc(NC(=O)CCN2C(=O)c3ccccc3C2=O)cc1	BoNT F protease inconclusive
Nc1nc2c(s1)C(=O)CCC2	none
COc1ccc(/C=N/NC(=O)c2sccc2OCc2ccc(F)cc2)cc1OC	none
N#C/C(=C\c1ccc2c(c1)OCCO2)C(=O)NC1CCCCC1	none
CC(=O)Nc1ccc(S(=O)(=O)Nc2nnc(C)s2)cc1	none (no result: DUSP3 inh)
c1ccc(-c2nnc(SCc3nc4ccccc4[nH]3)n2Cc2ccco2)cc1	Autofluor counter 22637, BoNT A protease inconclusive
O=S(=O)(c1cc(Cl)ccc1Cl)N1CCc2ccccc21	none
CC1CCN(c2ccc3c(c2)S(=O)(=O)c2cccc(C(=O)NCc4cccc(F)c4)c2C3=O)CC1	MazEF act 97 (no result: DUSP3 inh)
COc1ccc(NS(=O)(=O)c2ccc3c(c2)CCC(=O)N3)c(OC)c1	Autofluor counter 16726
CCOC(=O)Nc1nc(C)c(C(=O)c2ccc(Cl)cc2)s1	MazEF act 86
Cc1nnc(-c2cnn(-c3ccccc3)c2N)n1Cc1ccc(F)cc1	Autofluor counter 19393, BoNT A protease inconclusive
C=CCOc1nc2c(c(=O)n(C)c(=O)n2C)n1Cc1ccccc1Cl	Autofluor counter 20534
C=CCn1c(SCC(=O)N2CCN(c3ccccc3)CC2)nnc1-c1ccco1	none
O=C(c1ccccc1)c1cnc(Nc2ccccc2Cl)s1	Autofluor counter 21405
Cc1ccc(CNC(=O)c2cn(C)c3ccc(S(=O)(=O)N4CCOCC4)cc3c2=O)cc1	DUSP3 inh 52
CN1CCN(Cc2c(C#N)c3ccccc3n2C)CC1	Autofluor counter 19926, BoNT A protease inconclusive
COc1ccccc1CNC(=O)C(CCSC)NS(=O)(=O)c1ccc2c(c1)oc(=O)n2C (stereo not given)	none
CCSc1ccc([C@@H]2[C@@H]3C(=O)N(CC)C(=O)[C@@H]3[C@]3(C(=O)OC)CCCCN23)cc1	none (no result: DUSP3 inh)
NC(=O)C(c1ccc(Br)cc1)c1ccc(C(=O)c2ccccc2)cc1 (stereo not given)	none
CCCCn1c(-c2ccoc2C)n[nH]c1=S	Autofluor counter 23012
Cc1ccc(S(=O)(=O)c2cc3c(=O)n4ccccc4nc3n(C3CCCC3)c2=N)cc1	none
O=Cc1ccc(N2CCCC2)c([N+](=O)[O-])c1	none
CCN(CC)c1ccc(/C=c2\sc3nnc(-c4ccccc4Cl)n3c2=O)cc1	BoNT F protease 125, Anthrax LF prot 80, BoNT A protease 176
CC(C)OCCCn1c(=N)c(C(N)=S)cc2c(=O)n3ccccc3nc21	BoNT A protease 35
O=CN(Cc1ccco1)C1(C(=O)NC2CCCCC2)CCCCC1	Autofluor counter 22071, BoNT A protease inconclusive
O=C(CC1NCCNC1=O)Nc1ccc(Cl)c(Cl)c1 (stereo not given)	none
COc1ccc(CCNC(=O)c2ccccc2NC(=O)CN2CCN(c3ccccc3O)CC2)cc1	none (no result: DUSP3 inh)
COc1ccc(Nc2nnc(SCc3cc([N+](=O)[O-])cc4c3OCOC4)s2)cc1	Autofluor counter 23675
O=C(NCc1ccc2c(c1)OCO2)C1CCN(S(=O)(=O)N2CCCCC2)CC1	none
Cc1cc(N2CCN(c3cccc(C)c3C)CC2)nc(-c2ccccc2)n1	DUSP3 inh 53
COc1nc(-c2ccccc2)ccc1-c1noc(-c2ccc(F)cc2)n1	none (no result: BoNT F protease, MazEF act, Anthrax LF prot, Autofluor counter, BoNT A protease)
C[C@H]1CN([C@@H](C)CO)C(=O)CCCn2cc(nn2)CO[C@@H]1CN(C)S(=O)(=O)c1ccc2ccccc2c1	none (no result: DUSP3 inh)
Cc1csc(NC(=O)CSc2nnc3ncccn23)n1	Autofluor counter 22164
COc1ccccc1CN1CCCC(CN(CCN(C)C)C(=O)c2ccc(C)cc2)C1 (stereo not given)	BoNT F protease inconclusive, DUSP3 inh 51
O=c1c2ccccc2[nH]c(=S)n1CC1CCCO1 (stereo not given)	none (no result: DUSP3 inh)
O=C1N(Cc2ccccc2F)c2ccccc2C12OCCCO2	Autofluor counter 20831
COc1ccc2nc(NC(=O)C(NS(=O)(=O)c3cccs3)C(C)C)sc2c1 (stereo not given)	Autofluor counter 21430
CC1(C(=O)NS(=O)(=O)c2ccc(F)cc2F)CCN1C(=O)CCc1ccc(Cl)cc1Cl (stereo not given)	none (no result: DUSP3 inh, MazEF act)
COc1cccc(C(=O)N(Cc2ccccc2)Cc2cc3cc4c(cc3[nH]c2=O)OCCO4)c1	Autofluor counter 20933
Oc1cc2c(cc1CN1CCN(c3ccc(F)cc3)CC1)OCO2	none
CCN(CC)CCC(O)(c1ccccc1)C1CCCCC1 (stereo not given)	BoNT F protease inconclusive, Autofluor counter 60438
Cc1ccc(C)c(N(C(=O)c2ccco2)C(C(=O)NC2CCCC2)c2ccco2)c1 (stereo not given)	none
COc1ccccc1NC(=O)N1CCCC(C(=O)Nc2cccc(C)c2C)C1 (stereo not given)	none
COC(=O)N1CCN(c2ccc(C(C)=O)cc2)CC1	Autofluor counter 18481, BoNT A protease inconclusive
O=C1OCC2OC(O)C(O)C(O)C2OC(=O)c2cc(O)c(O)c(O)c2-c2c(O)c(O)c3oc(=O)c4c(c(O)c(O)c5oc(=O)c2c3c54)-c2c1cc(O)c(O)c2O (stereo not given)	DUSP3 inh 121 (no result: BoNT F protease, MazEF act, Anthrax LF prot, Autofluor counter, BoNT A protease)
O=C1N/C(=C/c2cccn2-c2ccc(F)cc2)C(=O)N1Cc1ccccc1	Autofluor counter 23854, BoNT A protease inconclusive
O=C(/C=C/c1ccc(F)cc1)NCCC1=CCCCC1	Autofluor counter 23985
O=C(NCc1cccnc1)C1CCN(S(=O)(=O)c2cccs2)CC1	Autofluor counter 23889
O=C(COC(=O)C1(c2ccccc2)CC1)NNC(=O)c1ccccc1F	none (no result: DUSP3 inh)
COc1ccccc1CCNC(=O)CCn1nc(C)c2c(C)n(-c3ccccc3)nc2c1=O	none
COc1ccc2c(C)cc(SCC(=O)Nc3cc(C(N)=O)cc(C(N)=O)c3)nc2c1	MazEF act 104, Autofluor counter inconclusive
CC1CCCC(NC(=O)COC(=O)Cc2ccccc2)C1C (stereo not given)	Autofluor counter 17041
CN(Cc1ccccc1)C(=O)CCNS(=O)(=O)c1ccc2c(c1)oc(=O)n2C	Autofluor counter 20317
COc1ccc(C2C(C(=O)c3sc(C)nc3C)=C(O)C(=O)N2CCCn2ccnc2)cc1OC (stereo not given)	Autofluor counter 20435
COc1ccc(CCNC(=O)c2ccc(CNS(=O)(=O)c3cc(C)ccc3C)cc2)cc1OC	none
Cc1[nH]c(=O)[nH]c(=O)c1S(=O)(=O)NCC12CC3CC(CC(C3)C1)C2	Autofluor counter 21375, BoNT A protease inconclusive
CCCCN1CCC(C#N)(Nc2ccccc2)CC1	Autofluor counter 24452
COc1ccccc1NC1=C(NC(C)=O)C(=O)c2ccccc2C1=O	MazEF act 218
O=C(CSc1nc2ccccc2s1)NC(=O)NCc1ccco1	Autofluor counter 22313 (no result: DUSP3 inh)
O=C(N1CCOCC1)N1CCN(Cc2ccccc2)CC1	Autofluor counter 16289, BoNT A protease inconclusive

Compound activity from PubChem.
